Results as given in PubChem BioAssay.
Calls of active or inactive are those of the source. Unless noted, the rule behind the calls is not given here.

Columns and labels:
[1] = compound effects on lung adenocarcinoma cell viability – A549, calcein-AM fluorescence, 48 h, basal, profiling panel (AID 1162); conditions: higher = more signal; note: test concentration not given here
[2] = compound effects on differentiated 3T3-L1 adipocyte viability – cell-based, 3T3-L1 adipocytes, calcein-AM fluorescence, 48 h, basal, profiling panel (AID 1163); conditions: 3T3-L1 adipocytes viability, higher = more signal; note: test concentration not given here
[3] = compound effects on hepatocellular carcinoma cell viability – HepG2, calcein-AM fluorescence, 48 h, basal, profiling panel (AID 1164); conditions: higher = more signal; note: test concentration not given here
[4] = compound effects on multiple myeloma cell viability – MM1S, calcein-AM fluorescence, 48 h, basal, profiling panel (AID 1165); conditions: higher = more signal; note: test concentration not given here
[5] = calcein-AM signal in unstimulated myeloma cells – cell-based, calcein-AM fluorescence, 48 h, PK04 Diversity Set, profiling panel (AID 1166); conditions: RPMI8226 myeloma viability, higher = more signal;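 note: cells grown under basal conditions without added stimulus; test concentration not given here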
[6] = JC-1 mitochondrial signal, unstimulated HepG2 cells – cell-based, JC-1 fluorescence, 24 h, 100 nL compound, profiling panel (AID 1167); conditions: HepG2 mitochondrial potential, higher = more signal; note: test concentration not given here
[7] = JC-1 mitochondrial signal, unstimulated adipocytes – cell-based, JC-1 fluorescence, 3T3-L1 adipocytes, 24 h, 100 nL compound, profiling panel (AID 1168); conditions: JC-1 mitochondrial fluorescence, higher = more signal, called active from +8 up or from −8 down; note: test concentration not given here
[8] = JC-1 mitochondrial signal, unstimulated myeloma cells – cell-based, JC-1 fluorescence, RPMI8226, 24 h, 100 nL compound, profiling panel (AID 1169); conditions: JC-1 mitochondrial potential fluorescence, higher = more signal; note: test concentration not given here
[9] = JC-1 mitochondrial signal, unstimulated MM1S myeloma – cell-based, JC-1 fluorescence, 24 h, 100 nL compound, profiling panel (AID 1170); conditions: MM1S mitochondrial potential, higher = more signal; note: test concentration not given here
[10] = resazurin metabolic signal in A549 cells – cell-based, resazurin fluorescence, 24 h, PK04 Diversity Set, profiling panel (AID 1171); conditions: A549 viability, higher = more signal, called active from +8 up or from −8 down; note: test concentration not given here
[11] = resazurin metabolic signal in HepG2 cells – cell-based, resazurin fluorescence, 24 h, PK04 Diversity Set, profiling panel (AID 1172); conditions: HepG2 viability, higher = more signal; note: test concentration not given here
[12] = budding yeast growth changes without added modifier – OD600, strain BY4716, 24 h, basal condition, primary screen (AID 1173); conditions: S. cerevisiae BY4716 growth, OD600, 24 h; higher = more signal, called active from +8 up or from −8 down
[13] = viability profiling in MM1S myeloma cells – cell-based, resazurin fluorescence, basal, 24 h, PK04 Diversity Set, profiling panel (AID 1174); conditions: higher = more signal, called active from +8 up or from −8 down; note: test concentration not given here
[14] = biological target: Dihydroorotate dehydrogenase (quinone), mitochondrial (Plasmodium falciparum (isolate 3D7)) (UniProt Q08210); assay: inhibition of P. falciparum DHODH – biochemical, C-terminal His tag, absorbance 600 nm, primary screen (AID 1175); conditions: PfDHODH enzyme, DCIP absorbance 600 nm; higher = more signal, called active from +8 up or from −8 down;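 note: recombinant parasite enzyme with a five histidine tag at its C terminus; test concentration not given here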
[15] = inhibition of PAO1 biofilm formation – strain PAO1, LB-PBS medium, absorbance 600 nm, primary screen (AID 1176); note: test concentration not given here; conditions: P. aeruginosa PAO1 growth/biofilm, A600, 12 h; higher = more signal
[16] = growth modulation of vineyard yeast isolate – strain RM11-1a, OD600, basal, 24 h, primary screen (AID 1177);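 note: cultures grown under basal conditions with no added stressor; test concentration not given here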; conditions: S. cerevisiae RM11-1a growth, OD600, 24 h; higher = more signal, called active from +8 up or from −8 down
[17] = growth of efflux-deficient E. coli DRC39 – strain DRC39, OD650, 24 h, E. coli filamentation inducers, primary screen (AID 1178);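 note: growth measured as culture turbidity by optical density at 650 nm; test concentration not given here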; conditions: E. coli DRC39 acrAB, higher = more signal, called active from +8 up or from −8 down
[18] = growth of efflux-deficient E. coli DRC39 – strain DRC39, OD650, 48 h, E. coli filamentation inducers, primary screen (AID 1179);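 note: screen aims at cell division blockers that make cells filament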; conditions: E. coli DRC39 delta-acrAB growth, higher = more signal, called active from +8 up or from −8 down
[19] = viability profiling in RPMI8226 myeloma cells – cell-based, resazurin fluorescence, basal, 24 h, PK04 Diversity Set, profiling panel (AID 1180); conditions: higher = more signal;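 note: RPMI8826 multiple myeloma cell line at 5000 cells per well; test concentration not given here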
[20] = biological target: E3 ubiquitin-protein ligase XIAP (Homo sapiens) (UniProt P98170); assay: small molecules binding XIAP protein – biophysical, small-molecule microarray, fluorescence 635 nm, primary screen (AID 1181); conditions: higher = more signal;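 note: score merges 667 nm emission and signal to noise over triplicate slides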
Chain of E3 ubiquitin-protein ligase XIAP (Homo sapiens) (P98170 whole entry, looked up): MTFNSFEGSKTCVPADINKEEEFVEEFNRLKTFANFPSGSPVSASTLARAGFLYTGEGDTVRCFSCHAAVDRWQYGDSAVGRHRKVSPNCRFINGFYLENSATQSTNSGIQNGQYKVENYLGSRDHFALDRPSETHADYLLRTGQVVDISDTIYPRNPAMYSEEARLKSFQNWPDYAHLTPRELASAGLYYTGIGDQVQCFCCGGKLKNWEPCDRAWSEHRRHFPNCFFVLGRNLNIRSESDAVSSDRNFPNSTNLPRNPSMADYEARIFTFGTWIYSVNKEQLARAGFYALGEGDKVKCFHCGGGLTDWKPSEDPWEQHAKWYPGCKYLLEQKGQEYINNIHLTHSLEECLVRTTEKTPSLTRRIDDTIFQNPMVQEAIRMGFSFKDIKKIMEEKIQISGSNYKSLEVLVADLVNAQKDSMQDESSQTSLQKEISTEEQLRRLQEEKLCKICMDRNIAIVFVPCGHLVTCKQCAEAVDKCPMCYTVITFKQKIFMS

Chain of Dihydroorotate dehydrogenase (quinone), mitochondrial (Plasmodium falciparum (isolate 3D7)) (Q08210 whole entry, looked up): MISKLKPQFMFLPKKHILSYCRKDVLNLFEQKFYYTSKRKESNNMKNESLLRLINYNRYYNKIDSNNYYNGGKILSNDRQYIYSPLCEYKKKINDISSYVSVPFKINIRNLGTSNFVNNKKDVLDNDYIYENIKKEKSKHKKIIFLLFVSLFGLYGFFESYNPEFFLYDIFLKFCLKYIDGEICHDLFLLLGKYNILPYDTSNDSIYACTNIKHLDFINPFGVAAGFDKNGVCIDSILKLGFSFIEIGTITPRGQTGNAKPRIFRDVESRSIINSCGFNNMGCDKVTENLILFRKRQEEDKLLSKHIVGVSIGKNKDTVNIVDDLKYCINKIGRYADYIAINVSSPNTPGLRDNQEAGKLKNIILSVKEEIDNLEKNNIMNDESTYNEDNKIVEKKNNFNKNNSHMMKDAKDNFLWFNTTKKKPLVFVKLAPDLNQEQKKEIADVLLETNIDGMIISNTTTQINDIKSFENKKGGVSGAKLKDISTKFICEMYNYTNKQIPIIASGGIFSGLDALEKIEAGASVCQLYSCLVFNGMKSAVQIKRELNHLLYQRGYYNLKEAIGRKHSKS

Row | SMILES | z-score [1] | z-score [2] | z-score [3] | z-score [4] | z-score [5] | z-score [6] | z-score [7] | z-score [8] | z-score [9] | z-score [10] | z-score [11] | z-score [12] | z-score [13] | composite z-score [14] | z-score [15] | z-score [16] | z-score [17] | z-score [18] | z-score [19] | composite z-score [20]
1 | C=CCNC(=O)[C@H]1[C@@H]2C(=O)O[C@@H](c3ccccc3)[C@@H](c3ccccc3)N2[C@@H](c2ccc(OCCO)cc2)[C@]12C(=O)N(C(=O)OCCOC)c1ccc(C#CC3(O)CCCCCC3)cc12 | 1.13 | 1.61 | 0.388 | -0.963 | -2.4 | -0.898 | 1.71 (inactive) | -0.774 | -0.988 | 0.454 (inactive) | -0.162 | 1.33 (inactive) | -0.421 (inactive) | -1.08 (inactive) | 1.79 (inactive) | 2.43 (inactive) | -0.129 (inactive) | 1.16 (inactive) | 0.393 | -0.0999
2 | [N-]=[N+]=NCc1ccccc1[C@H]1OC(c2ccc(OCCCO)cc2)=N[C@@]1(Cc1ccccc1)C(=O)O | 1.17 | -1.06 | 0.991 | 0.791 | 0.465 | -0.0179 | 0.241 (inactive) | -0.491 | -0.804 | 0.932 (inactive) | 1.31 | -3.06 (inactive) | -0.967 (inactive) | -0.055 (inactive) | -0.0862 (inactive) | 0.816 (inactive) | -1.13 (inactive) | -0.835 (inactive) | 0.273 | -0.205
3 | C[N+](C)(C)CCCC[C@@H]1NC(=O)[C@@H]2C[C@H](C(=O)NCCCCCCNC(=O)CS)[C@H](c3cccc(OCCO)c3)N2C1=O | -0.14 | -0.0406 | 1.5 | 0.954 | 0.186 | 1.53 | 0.215 (inactive) | 0.476 | -0.677 | -0.333 (inactive) | 0.0265 | 0.159 (inactive) | -0.0664 (inactive) | 0.092 (inactive) | -0.117 (inactive) | -0.18 (inactive) | 0.253 (inactive) | 0.832 (inactive) | 0.24 | 0.131
4 | Cc1ccc(S[C@]2(C(=O)NCCCN(C)C)CC(=O)N(Cc3ccccc3)[C@@H]2c2ccc(CO)cc2)cc1 | 0.931 | -0.084 | -0.569 | -0.569 | -1.12 | 0.816 | -0.946 (inactive) | -0.718 | 0.706 | 0.516 (inactive) | -0.519 | -0.686 (inactive) | 0.833 (inactive) | -0.336 (inactive) | 0.317 (inactive) | -0.358 (inactive) | -0.194 (inactive) | -0.435 (inactive) | 0.63 | -0.185
5 | COC(=O)[C@@]1(Cc2ccc(OC)cc2)[C@H]2c3cc(C(=O)N4CCCC4)n(CCN4CCOCC4)c3C[C@H]2CN1C(=O)c1ccccc1 | -1.35 | 0.077 | 0.707 | 0.847 | -1.16 | 2.52 | 0.642 (inactive) | 0.28 | -0.936 | 0.0452 (inactive) | 0.142 | 0.642 (inactive) | -0.0281 (inactive) | -1.33 (inactive) | 0.231 (inactive) | 0.48 (inactive) | 0.0378 (inactive) | 0.484 (inactive) | 0.639 | 0.0305
6 | O=C1C[C@@](C(=O)O)(c2ccc([N+](=O)[O-])cc2)[C@@H](c2ccc(CO)cc2I)N1CC12CC3CC(CC(C3)C1)C2 | -1.27 | -1.05 | -4.72 | -3.8 | -4.35 | -2.54 | -1.28 (inactive) | -0.811 | -2.41 | -1.77 (inactive) | -1.79 | -4.78 (inactive) | -5.9 (inactive) | -1.49 (inactive) | 1.34 (inactive) | -0.326 (inactive) | -0.401 (inactive) | -0.0671 (inactive) | -6 | -0.17
7 | CCOC(=O)C[C@H]1[C@H](OC(=O)c2cc3ccccc3oc2=O)[C@@H](NC(=O)c2ccc3ccccc3c2)c2cc(OCCCO)ccc2N1C(=O)c1ccccc1 | 0.659 | 2.7 | 0.582 | 0.0168 | -0.608 | -1.3 | 0.571 (inactive) | 0.416 | 0.755 | -1.01 (inactive) | -0.438 | -1.31 (inactive) | -0.382 (inactive) | -2.91 (inactive) | -0.647 (inactive) | -0.283 (inactive) | -0.464 (inactive) | -1.03 (inactive) | -0.486 | 0.0871
8 | COC(=O)[C@@]1(Cc2ccc(OC)cc2)[C@H]2c3cc(C(=O)N(C)C)n(CCSCCO)c3C[C@H]2CN1C(=O)c1ccccc1 | -0.46 | -0.774 | 0.595 | -2.12 | -0.254 | 1.47 | -0.358 (inactive) | 0.179 | -1.07 | -0.494 (inactive) | 0.123 | 0.32 (inactive) | -0.415 (inactive) | -0.669 (inactive) | 0.852 (inactive) | -0.459 (inactive) | 0.219 (inactive) | -0.143 (inactive) | -0.409 | -0.0062
9 | C=CCC(OC(C)=O)[C@@H]1[C@@H](N(Cc2cc3ccccc3o2)C(=O)c2cccc3ccccc23)c2cc(OCCCO)ccc2N1C(=O)Cc1ccc(OC)cc1 (stereo not given in full) | 0.323 | 1.28 | 0.222 | 0.381 | -1.05 | 2.46 | -0.0309 (inactive) | 0.181 | 0.177 | -1.38 (inactive) | -1.29 | -0.149 (inactive) | -1.17 (inactive) | 0.507 (inactive) | -0.334 (inactive) | 0.196 (inactive) | -0.386 (inactive) | -0.725 (inactive) | -1.17 | 0.211
10 | COCCOC(=O)N1C(=O)[C@@]2(c3cc(C#Cc4ccc(OC)cc4)ccc31)[C@H](c1ccc(OCCO)cc1)N1[C@H](c3ccccc3)[C@H](c3ccccc3)OC(=O)[C@H]1[C@@H]2C(=O)N1CCc2cc(OC)c(OC)cc2C1 | 0.618 | 0.979 | 0.156 | 0.427 | 0.959 | -0.343 | 2.92 (inactive) | -0.322 | -1.24 | 0.216 (inactive) | 1.04 | 2.62 (inactive) | 1.02 (inactive) | -0.0321 (inactive) | 3.34 (inactive) | 3.55 (inactive) | -0.148 (inactive) | 0.0574 (inactive) | 0.928 | -0.0476
11 | [N-]=[N+]=NCc1ccccc1C[C@@]1(C(=O)NCc2ccccc2)N=C(c2ccc(OCCCO)cc2)O[C@@H]1c1ccccc1CN=[N+]=[N-] | -0.293 | -0.0193 | 0.236 | -0.645 | -1.13 | 0.0212 | -0.835 (inactive) | -0.66 | -1.32 | 1.01 (inactive) | -0.594 | 0.548 (inactive) | -0.709 (inactive) | -0.067 (inactive) | 1.74 (inactive) | 1.28 (inactive) | 0.561 (inactive) | 0.678 (inactive) | -0.538 | -0.174
12 | CC(C)(C)OC(=O)CC[C@@]1(C(=O)N2CCOCC2)N=C(c2ccc(OCCCO)cc2)O[C@@H]1c1ccccc1N=[N+]=[N-] | 0.962 | 0.122 | 0.169 | -0.49 | 0.338 | 2.09 | 5.5 (inactive) | -0.499 | -1.03 | 0.716 (inactive) | 0.725 | 0.297 (inactive) | -0.894 (inactive) | 0.668 (inactive) | -0.596 (inactive) | 1.1 (inactive) | 0.611 (inactive) | 1.52 (inactive) | 0.066 | 0.205
13 | O=C1c2ccccc2[C@@]2(Cc3ccccc3N(Cc3ccccc3)C2=O)[C@H](c2ccc(CO)cc2)N1Cc1ccccc1C(F)(F)F | 0.74 | 1 | 1.22 | 0.166 | 0.816 | 1.28 | 0.084 (inactive) | -0.0385 | 0.29 | -1.16 (inactive) | -0.897 | -0.614 (inactive) | -1.28 (inactive) | -4.41 (inactive) | 0.127 (inactive) | 0.349 (inactive) | 0.225 (inactive) | 0.429 (inactive) | -0.59 | -0.148
14 | C=CCOC(=O)[C@@H]1[C@H]2C(=O)O[C@H](c3ccccc3)[C@H](c3ccccc3)N2[C@H](c2ccc(OCCOC(=O)[C@H]3C[C@H]4C(=O)N[C@@H](Cc5ccccc5)C(=O)N4[C@H]3c3ccc(O)cc3)cc2)[C@@]12C(=O)Nc1ccc(I)cc12 | -0.688 | -0.724 | -0.0809 | -3.46 | -2.98 | -0.638 | 1.43 (inactive) | -0.609 | -1.4 | -0.0596 (inactive) | -0.0291 | -0.149 (inactive) | -1.98 (inactive) | -8.55 (active) | 0.932 (inactive) | 2.52 (inactive) | -1.52 (inactive) | -1.06 (inactive) | -1.01 | -0.187
15 | COc1ccc(C#Cc2ccc3c(c2)[C@]2(C(=O)N3)[C@H](C(=O)N3CCc4cc(OC)c(OC)cc4C3)[C@H]3C(=O)O[C@H](c4ccccc4)[C@H](c4ccccc4)N3[C@@H]2c2ccc(OCCO)cc2)cc1 | 1.04 | 0.386 | 0.515 | -0.73 | 0.223 | -0.233 | 2.37 (inactive) | -0.513 | -1.5 | 0.185 (inactive) | 0.0594 | 2.37 (inactive) | -0.0819 (inactive) | -1.04 (inactive) | 1.66 (inactive) | 4.19 (inactive) | 0.452 (inactive) | 0.593 (inactive) | 1.5 | -0.209
